{"source": "ChEMBL document CHEMBL3988442", "about": "“University of Dundee, Small-Polar-MMV Screening Library” (2021)", "note": "About 13,000 (27%) of roughly 48,000 compounds showed an effect of 50% or more. Some of the results follow.", "data": [{"system": "Wolbachia pipientis", "assay": "Anti-Wolbachia Cell-Based Screen", "assay_type": "functional", "set-up": "scale not given: in the data most compounds retested in dose-response had high values", "conditions": "5 µM", "units": {"Percent Effect": "%"}, "values": [{"smiles": "Cc1nc(CN2CCCC(N(C)CCc3cccs3)C2)no1", "note": "(centres undefined)", "Percent Effect": 6.086}, {"smiles": "CNC(=O)C1Cn2ccnc2C2(CCN(C(=O)c3ccoc3C)CC2)O1.O=C(O)C(F)(F)F", "note": "(centres undefined)", "Percent Effect": 5.988}, {"smiles": "COCC(C)(C)NS(=O)(=O)C1CS(=O)(=O)c2ccccc21", "note": "(centres undefined)", "Percent Effect": 12.05}, {"smiles": "CNC(=O)COc1c(F)cc(Br)cc1C(C)=O", "Percent Effect": 112.4}, {"smiles": "CNC(=O)C1(c2cnccn2)CCCN1C(=O)c1ccccc1F", "note": "(centres undefined)", "Percent Effect": 99.27}, {"smiles": "Cc1nc(COc2ccc(N(C)S(C)(=O)=O)cc2)sc1C", "Percent Effect": 78.79}, {"smiles": "O=C([C@H]1C[C@H]2OCC[C@H]2N(C(=O)c2cnccn2)C1)N1CCCCO1", "Percent Effect": -3.887}, {"smiles": "CCOCC(=O)N1CCC(c2nc(-c3cccnn3)no2)CC1", "Percent Effect": -10.28}, {"smiles": "CC(C)(C)CC(=O)N1[C@@H](c2ccco2)[C@@H](CO)C[C@]12CCCCNC2=O", "Percent Effect": 102.1}, {"smiles": "Cc1cc(CN(Cc2ccccc2)C(C)CN2CCOCC2)no1", "note": "(centres undefined)", "Percent Effect": -1.705}, {"smiles": "Cn1nc2c(cc1=O)CN(Cc1nc(-c3cccs3)no1)CC2", "Percent Effect": -4.413}, {"smiles": "Cc1cc(-c2cnc(NCc3ccc4c(c3)OCO4)nc2C(C)C)on1", "Percent Effect": 111.2}, {"smiles": "Cc1ccc(NC(=O)C(C)N2CCCN(c3nccs3)CC2)c(C)c1", "note": "(centres undefined)", "Percent Effect": -5.233}, {"smiles": "O=c1[nH]c2nc(NCC3CCCO3)ncc2c(=O)n1-c1cccc(F)c1", "note": "(centres undefined)", "Percent Effect": -6.626}, {"smiles": "CC(C)C1CN(C(=O)c2cc(=O)[nH]c(=O)[nH]2)CCCN1CC1CC1", "note": "(centres undefined)", "Percent Effect": 26.13}, {"smiles": "CN(C)c1nc2c(c(=O)[nH]1)CCN(C(=O)C1CCCO1)C2", "note": "(centres undefined)", "Percent Effect": 4.175}, {"smiles": "Fc1cnc(N2CCN(Cc3ccc(-c4cc[nH]n4)o3)CC2)nc1", "Percent Effect": 10.27}, {"smiles": "O=C(CSCc1ccccn1)NCC1CC1", "Percent Effect": 22.7}, {"smiles": "Cc1nc(CN2CCN(C(=O)CCc3ccco3)CC2)cs1", "Percent Effect": 84.98}, {"smiles": "CO[C@H]1CN(C(=O)c2cn3cc(C)ccc3n2)CC[C@@]12CCCO2", "Percent Effect": 93.74}, {"smiles": "O=C(NC[C@H]1OC[C@@H](NCc2ccccc2F)[C@@H]1O)c1ccc(F)cc1", "Percent Effect": -2.288}, {"smiles": "COCCOc1cccc(C(=O)N2CCCC(n3ccnc3)C2)c1", "note": "(centres undefined)", "Percent Effect": 85.64}, {"smiles": "COC[C@@H]1CC[C@H]2[C@H](CCN2S(=O)(=O)c2ccc(OC)cc2)O1", "Percent Effect": -8.82}, {"smiles": "C=C(C)COc1ccccc1NC(=O)NC1CCOCC1", "Percent Effect": -8.907}, {"smiles": "Cc1cn2c(n1)C(CNCc1ccc(C)s1)CCC2", "note": "(centres undefined)", "Percent Effect": 5.575}, {"smiles": "CC(C)c1cccc(CSc2nnc(Cn3cncn3)o2)n1", "Percent Effect": -1.93}, {"smiles": "CN(C(=O)c1ccc(Cl)cc1)C1CCN(c2ccccn2)CC1", "Percent Effect": 98.58}, {"smiles": "CN1CCc2c(sc3c2C(=O)NC(/C=C/c2ccccc2)N3)C1", "note": "(centres undefined)", "Percent Effect": 102.8}, {"smiles": "CCN1CCN(c2ccc(C(=O)NCCn3ccnc3)cc2F)CC1", "Percent Effect": -30.24}, {"smiles": "CC(C)(O)c1cn(C2CCN(C(=O)CCc3ccncc3)CC2)nn1", "Percent Effect": -4.68}, {"smiles": "CC(NC(=O)NC1CCN(Cc2ccccc2)CC1)c1nncn1C", "note": "(centres undefined)", "Percent Effect": -0.6608}, {"smiles": "Cn1cc(N2C(=O)CC[C@@H]3[C@H]2CCN3Cc2cccc(C#N)c2)cn1.O=C(O)C(F)(F)F.O=C(O)C(F)(F)F", "Percent Effect": 96.87}, {"smiles": "CNC(=O)C(C)CNC(=O)c1coc(COc2cccc(F)c2F)n1", "note": "(centres undefined)", "Percent Effect": -14.56}, {"smiles": "Cc1nn(CC(=O)N2CCN(Cc3cn(C)nc3C)CC2)cc1Br", "Percent Effect": 147.4}, {"smiles": "CS(=O)(=O)N1CCC2(CCCN(CCCc3ccccc3)C2=O)C1", "note": "(centres undefined)", "Percent Effect": 8.67}, {"smiles": "COc1cccc(-c2cc(NCc3nccn3C)n(C)n2)c1", "Percent Effect": -16.42}, {"smiles": "CCCN1CCCn2nc(CNC(=O)CCOC)cc2C1", "Percent Effect": 16.28}, {"smiles": "O=C(C1CC1)N1CC2(CCN(CC3CC3)CC2)c2cc(F)ccc21.O=C(O)C(F)(F)F", "Percent Effect": -39.82}, {"smiles": "Cc1ccc(CN(CCCn2ccnc2)Cc2c[nH]cn2)s1.O=C(O)CC(O)(CC(=O)O)C(=O)O", "Percent Effect": -8.779}, {"smiles": "CC(C)CN1CC(O)CN(S(=O)(=O)c2ccccc2)CC1=O", "note": "(centres undefined)", "Percent Effect": 100.2}, {"smiles": "Cc1ccc(OCC(=O)Nc2ncccc2OC(F)F)cc1", "Percent Effect": -8.184}, {"smiles": "CN1CCN(c2ncccn2)CC1C(N)=O", "note": "(centres undefined)", "Percent Effect": 76.51}, {"smiles": "O=S(=O)(c1cc(F)ccc1F)N1CCCC1c1ccco1", "note": "(centres undefined)", "Percent Effect": 90.48}, {"smiles": "Cc1cccc(Cc2nc3c([nH]2)CCCNC3=O)c1", "Percent Effect": -1.705}, {"smiles": "c1cc2c(cc1-c1noc3c1CN(C1CCC1)CC3)OCO2", "Percent Effect": -7.391}, {"smiles": "CCn1nc(C)c(NC(=O)C(C)C)c1C", "Percent Effect": -2.093}, {"smiles": "Cc1noc(C)c1CNc1ccc2nc(C3CC3)sc2c1", "Percent Effect": -3.579}, {"smiles": "O=c1ccc(-c2ccccc2F)nn1CN1CCCCCC1", "Percent Effect": 147.7}, {"smiles": "Cc1cccc(C2CCCN2S(=O)(=O)N(C)C)n1", "note": "(centres undefined)", "Percent Effect": 98.12}, {"smiles": "COCc1cn([C@@H]2c3ccccc3C3(CCNCC3)[C@H]2O)nn1", "Percent Effect": -6.385}, {"smiles": "CCCc1cc(C(=O)NCCN2C(=O)c3ccccc3C2=O)[nH]n1", "Percent Effect": -4.22}, {"smiles": "CC(c1ccccn1)N(C)Cc1ccc(-n2cncn2)cc1", "note": "(centres undefined)", "Percent Effect": 115.2}, {"smiles": "CN1CCC(c2n[nH]c(=O)n2CC2CCCCC2)CC1", "Percent Effect": 16.1}, {"smiles": "CC(Nc1ncnc2c1CCNC2)c1ccc2c(c1)CCCC2", "note": "(centres undefined)", "Percent Effect": -81.25}, {"smiles": "CC(=O)Nc1nc(C(=O)NC(C)c2ccc(F)c(F)c2)cs1", "note": "(centres undefined)", "Percent Effect": 54.27}, {"smiles": "C=C(C)COc1ccc(C(=O)NCC2CC(CC)=NO2)cc1", "note": "(centres undefined)", "Percent Effect": 5.055}, {"smiles": "NS(=O)(=O)CCN1CCOC(c2ccsc2)C1", "note": "(centres undefined)", "Percent Effect": -9.667}, {"smiles": "CCN1CCN2CCCN(S(=O)(=O)c3cccc(F)c3)C2C1=O", "note": "(centres undefined)", "Percent Effect": 4.508}, {"smiles": "O=C(Nc1cn[nH]c1)N(CCO)C1CCc2ccccc21", "note": "(centres undefined)", "Percent Effect": 3.342}, {"smiles": "Cc1ccc(C(=O)N2CCCC(N(C)C(=O)OC(C)(C)C)C2)o1", "note": "(centres undefined)", "Percent Effect": 9.731}, {"smiles": "CC(=O)Nc1ccc2nc(-c3nccn3C[C@@H]3CCCO3)ccc2c1", "Percent Effect": -0.02427}, {"smiles": "CCNC(=O)N1C[C@@H](NC(C)=O)[C@H](c2ccc(C)o2)C1", "Percent Effect": -5.007}, {"smiles": "COCCn1cc2c(n1)C(CNCc1ccsc1)OCC2.O=C(O)C(F)(F)F", "note": "(centres undefined)", "Percent Effect": 95.33}, {"smiles": "CN(C)C(CNC(=O)NCCc1cccc(O)c1)c1ccco1", "note": "(centres undefined)", "Percent Effect": 7.876}, {"smiles": "Cc1cc(C(=O)NCCN2CCCc3ccccc32)[nH]n1", "Percent Effect": -6.772}, {"smiles": "Cc1ncsc1C(=O)N1CC[C@@H]2[C@@H](CC1)OCCN2c1cccnc1", "Percent Effect": -15.36}, {"smiles": "CC(NC(=O)CN1C=Nc2ccccc2S1(=O)=O)C1CC1", "note": "(centres undefined)", "Percent Effect": 22.51}, {"smiles": "Cn1ccc(C(=O)N2CCC3(CC2)CC(Nc2cnccn2)CO3)n1", "note": "(centres undefined)", "Percent Effect": 103.2}, {"smiles": "CC(C)(C)c1noc(CNc2ccccc2N2CCC(O)CC2)n1", "Percent Effect": -3.978}, {"smiles": "O=C(c1cn(CCN2CCCCC2)nn1)N1CCCO1", "Percent Effect": -7.456}, {"smiles": "CCc1nn(C)c(Cl)c1CN1CCC(Cc2nncn2C)CC1", "Percent Effect": 1.908}, {"smiles": "OC1(Cn2ccc3ncccc32)CCN(Cc2cccs2)CC1", "Percent Effect": 107.1}, {"smiles": "CCc1cc(CN2CCC(CCC(=O)Nc3ccccc3Cl)CC2)on1", "Percent Effect": 3.381}, {"smiles": "CC(=O)Nc1ccc(C(=O)N(C)C(C)Cc2cc(C)ccn2)cn1", "note": "(centres undefined)", "Percent Effect": -9.308}, {"smiles": "CCN(CC)S(=O)(=O)N1CCCN(CC2CCCO2)CC1", "note": "(centres undefined)", "Percent Effect": 96.25}, {"smiles": "CCOc1cc(CNC(=O)c2cc(-c3ccccn3)no2)ccn1", "Percent Effect": -5.804}, {"smiles": "Cn1ncc2c(N[C@H]3CC[C@@H](N)CC3)nc(C(C)(C)C)nc21", "Percent Effect": -50.36}, {"smiles": "CN1CCN(Cc2ccccc2Oc2nccc3occc23)CC1", "Percent Effect": 2.64}, {"smiles": "Cc1cccnc1NC(=O)NCc1ccc(N2CCNC(=O)C2)cc1", "Percent Effect": -1.064}, {"smiles": "Cl.O=C(Nc1cccc(CNCc2csc(Br)c2)c1)C1CC1", "Percent Effect": 8.664}, {"smiles": "CC(=O)N(Cc1ncc(C)o1)C1CCN(CCc2cccs2)C1", "note": "(centres undefined)", "Percent Effect": 95.79}, {"smiles": "CC1CN(C(=O)CCc2cc(Br)cs2)CCO1", "note": "(centres undefined)", "Percent Effect": -0.4778}, {"smiles": "O=C(NCCCC(=O)N1Cc2ccccc2C1)NCc1ccsc1", "Percent Effect": 1.068}, {"smiles": "Cc1cn2nc(N3CCCC3Cn3nc(C)cc3C)sc2n1", "note": "(centres undefined)", "Percent Effect": 8.981}, {"smiles": "Cc1noc(C)c1CN1CCN(C(=O)CCn2cncn2)CC1", "Percent Effect": -2.995}, {"smiles": "COC(=O)c1ccc(C2CC(=O)Oc3cc(C)[nH]c(=O)c32)cc1", "note": "(centres undefined)", "Percent Effect": -3.935}, {"smiles": "O=C(c1ccccn1)N1CCC2(COc3ncccc3S(=O)(=O)N2)C1", "note": "(centres undefined)", "Percent Effect": 107.8}, {"smiles": "CN(C)CCNC(=O)c1cc2n(n1)CCN(C(=O)CC(C)(C)C)C2", "Percent Effect": 4.361}, {"smiles": "CN1N=C(c2nc(Cc3cccc(Br)c3)no2)CCC1=O", "Percent Effect": -6.645}, {"smiles": "O=C(O)C(F)(F)F.O=C([C@H]1CCCO1)N1CCN(CCn2cccn2)c2ncccc2C1", "Percent Effect": 108.8}, {"smiles": "N#Cc1ccc(CS(=O)(=O)NC(=O)c2ccc(C#N)cc2)cc1", "Percent Effect": 0.6106}, {"smiles": "Cc1cnc(C(=O)N2CCC3(CCN3Cc3ccc(F)cc3)C2)cn1.O=C(O)C(F)(F)F", "note": "(centres undefined)", "Percent Effect": 105.8}, {"smiles": "O=C(CN1CCCC1c1nc(-c2ccccn2)no1)N1CCNCC1", "note": "(centres undefined)", "Percent Effect": 2.337}, {"smiles": "Cc1cc(C)c2c(N3CCN(C(=O)N4CCOCC4)CC3)ncnc2n1", "Percent Effect": 86.86}, {"smiles": "Fc1cnc(N2CC[C@@H](N3CCOCC3)[C@@H]2Cc2cccnc2)nc1.O=C(O)C(F)(F)F.O=C(O)C(F)(F)F", "Percent Effect": -8.935}, {"smiles": "O=C(O)C(F)(F)F.O=C(c1ccncc1)N1CCc2ncnc(C3CC3)c2CC1", "Percent Effect": -7.83}, {"smiles": "CN(C)S(=O)(=O)c1cccc(NC(=O)Cc2ccon2)c1", "Percent Effect": -6.04}, {"smiles": "CC(C)(C)n1cc(CNC2CCN(C(=O)c3ccoc3)CC2)cn1.Cl", "Percent Effect": 4.064}, {"smiles": "O=C1NCCCCC1SCc1coc(-c2ccc(F)cc2)n1", "note": "(centres undefined)", "Percent Effect": -0.7587}]}]}
